Laboratory results from PubChem BioAssay AID1851 (National Center for Advancing Translational Sciences (NCATS), 2009).
The whole screen tested about 16,000 compounds, of which about 4,000 (25%) were called active. Inconclusive results (about 26%) are left out. The list is a sample of the results. A number with no mark means an inactive call. Calls follow the shape of the dose curve; as a rule, active = well fitted curve in the direction sought with a large enough effect; inconclusive = small, poorly fitted or top-dose-only effect, or effect the other way; inactive = no such curve, though single readings can be large or run the other way.

Target: Cytochrome P450 2C9 (Homo sapiens) (UniProt P11712)
Experiment: Cytochrome panel assay with activity outcomes
Conditions: recombinant CYP, pro-luciferin dealkylation, luminescence, p450-cyp2c9; series mostly up to 57.1 µM; activity, negative = inhibition: at the top concentration
% is scaled to controls: 0 for no effect and ±100 for the full control effect.

Cytochrome P450 2C9 (Homo sapiens), sequence (P11712 whole entry, looked up): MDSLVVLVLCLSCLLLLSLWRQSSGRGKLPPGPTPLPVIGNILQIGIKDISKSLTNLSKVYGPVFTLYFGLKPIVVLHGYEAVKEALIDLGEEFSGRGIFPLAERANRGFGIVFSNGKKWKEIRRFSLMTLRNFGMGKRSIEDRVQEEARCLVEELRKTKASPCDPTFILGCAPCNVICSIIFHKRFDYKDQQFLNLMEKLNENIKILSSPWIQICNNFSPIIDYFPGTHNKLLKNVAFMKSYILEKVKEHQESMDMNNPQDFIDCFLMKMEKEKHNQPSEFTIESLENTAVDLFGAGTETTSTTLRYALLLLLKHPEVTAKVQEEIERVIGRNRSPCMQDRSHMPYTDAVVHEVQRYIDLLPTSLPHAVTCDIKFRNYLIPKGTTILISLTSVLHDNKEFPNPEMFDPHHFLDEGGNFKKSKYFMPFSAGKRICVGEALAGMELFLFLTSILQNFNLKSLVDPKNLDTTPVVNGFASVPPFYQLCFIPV

SMILES	activity, negative = inhibition	AC50
CCOC(=O)c1cc(-c2ccc(Cl)cc2)nc2c1c(C)nn2CCC#N	–	10 µM (active)
COc1ccccc1-c1cc(NCc2cccnc2)ncn1	-17.3% [at 2.29 µM]	–
CC(C)N=c1cc2n(-c3ccc(Cl)cc3)c3ccccc3nc-2cc1Nc1ccc(Cl)cc1	-15.2% [at 25.6 µM]	–
CO[C@@H]1COC(=O)[C@@H](C)NC(=O)C/C=C\[C@@H](C)[C@H](NS(=O)(=O)c2ccc(C)cc2)COC(=O)[C@H](C)NC(=O)C/C=C\[C@H]1C	9.56% [at 11.4 µM]	–
O=C(CSCc1ccccc1)Nc1ccc(S(=O)(=O)N2CCOCC2)cc1	–	10 µM (active)
Cc1ccc(NS(=O)(=O)c2ccc(OCC(=O)Nc3cccc([N+](=O)[O-])c3)c(C)c2)cc1	–	1.26 µM (active)
COc1cccc(/C=N\NC(=O)c2cc(OCC(F)(F)F)ccc2OCC(F)(F)F)c1	-8.34%	–
Cc1sc2nc(C3CC3)nc(SCC(=O)N3CC(=O)Nc4ccccc43)c2c1C	–	1 µM (active)
CCn1c2ccccc2c2cc(N=C3SC(CC(=O)Nc4ccccc4OC)C(=O)N3C)ccc21 (stereo not drawn)	–	0.891 µM (active)
Cc1ccc2nc(N3CCN(S(=O)(=O)c4ccc5c(c4)OCCO5)CC3)c(C#N)cc2c1	–	2.82 µM (active)
C=CCNC(=O)c1csc(-c2ccccc2)n1	–	15.8 µM (active)
COc1cccc(-c2cc(NCc3ccc(OC)cc3OC)ncn2)c1	-18.3% [at 2.29 µM]	–
O=C(O)CSSCC(=O)O	22.5% [at 11.4 µM]	–
CC(C)CN1CCCC2(CCN(C(=O)c3cccc(F)c3)CC2)C1	-4.81%	–
O=C(O)c1c2ccccc2cc2ccccc12	-19.8%	–
Cc1nc(SCC(=O)Nc2c(C)nn(C)c2C)c2cnn(-c3ccccc3)c2n1	–	2.51 µM (active)
COc1cccc(OC)c1C(=O)NC(=S)N1CCN(c2ccc(C(F)(F)F)cc2[N+](=O)[O-])CC1	–	0.355 µM (active)
CC(C)CO/N=C1/[C@H]2O[C@@H]2[C@@H](O)[C@H]2[C@H]1CCn1c(=O)n(C)c(=O)n12	-1.24% [at 11.4 µM]	–
O=c1oc2c(Cl)cc(Cl)cc2cc1-c1nnc(Nc2ccccc2F)s1	25%	–
N/N=C1/c2ccccc2N[C@H]1OC(=O)Nc1cccc(Cl)c1	-11.6% [at 11.4 µM]	–

SMILES	activity, negative = inhibition	AC50
Cn1c(=O)c2[nH]c(-c3ccc(S(=O)(=O)O)cc3)nc2n(C)c1=O	-12.8%	–
O=C(c1sc2ccccc2c1Cl)N(Cc1ccccc1)C1CCS(=O)(=O)C1 (stereo not drawn)	–	3.98 µM (active)
Cc1noc(C)c1-c1ccc2ncnc(NCCN3CCOCC3)c2c1	-1.53% [at 2.29 µM]	–
COc1cc(/C=C/C(=O)Nc2ccccc2C(F)(F)F)cc(OC)c1OC	-26.9%	–
CC(C)/C(=N/[N+](C)(C)C)c1ccccc1	9.65% [at 11.4 µM]	–
Cc1ccc(NS(=O)(=O)c2cc(C(=O)N3CCc4ccccc4C3)ccc2Cl)cc1	–	2.51 µM (active)
CC(=O)NCCC(=O)Nc1sc2c(c1-c1nc3ccccc3[nH]1)CCCC2	–	11.2 µM (active)
Cc1cc(C)nc(SCC(=O)N/N=C\c2sccc2C)n1	-15.8%	–
O=c1c(-c2ccc(F)cc2)nc2cnc(N3CCOCC3)nc2n1Cc1cccs1	-0.555%	–
O=C(COc1ccccc1C(=O)N/N=C\c1ccc(O)c(O)c1)N/N=C/c1ccc(O)c(O)c1	–	12.6 µM (active)
COCC(=O)N1CCC2(CCCN(C(=O)Nc3cccc(F)c3)C2)CC1	-2.36%	–
COC(=O)c1ccc(C(NC(=O)c2ccccc2)[C@]2(C)C[C@H]2C2CCCCC2)cc1 (stereo partly drawn)	-21.3%	–
COc1ccc2c(c1OC)C(=O)OC2Nc1ncccc1C (stereo not drawn)	20.3%	–
COc1ccc(O[C@H]2C=C[C@@H](c3ccccc3)O[C@H]2COC(=O)CC/C(C)=N\OC[C@@H](O)[C@H]2O[C@H]3OC(C)(C)O[C@H]3[C@@H]2O)cc1	–	1.58 µM (active)
Cc1cc(N2CCN(C)CC2)n2nc(-c3ccc(Cl)cc3)nc2n1	6.91% [at 11.4 µM]	–
O=[N+]([O-])c1cccc2c[nH]nc12	7.17%	–
CC(=O)N1CC2(CC2)CC1c1ccccc1 (stereo not drawn)	8.15%	–
O=C(NCC1COc2ccccc2O1)C1C2C=CC3(CN(Cc4cccs4)C(=O)C13)O2 (stereo not drawn)	–	31.6 µM (active)
CN1CCC(=C2c3ccccc3Sc3ccccc32)CC1	-1.54% [at 25.6 µM]	–
Fc1ccc(Nc2ncnc3ccc(-c4ccoc4)cc23)cc1	-12.3% [at 2.29 µM]	–

SMILES	activity, negative = inhibition	AC50
Oc1oc(-c2ccccc2)nc1C=Nc1ccccc1	–	8.91 µM (active)
CCOc1ccc2[nH]c(=O)c(CN(CCc3ccccc3)C(=O)N3CCOCC3)cc2c1	–	7.08 µM (active)
O=C(Nc1nnc(C2CC2)s1)C1Cc2ccccc2CN1S(=O)(=O)c1ccccc1F (stereo not drawn)	–	3.16 µM (active)
COc1ccc(-c2n[nH]c(C)c2-c2ccc(Cl)cc2)c(O)c1	–	10 µM (active)
CN[C@H]1[C@@H](O[C@@H]2[C@H](O[C@@H]3[C@@H](O)[C@@H](O)[C@@H](N=C(N)N)[C@@H](O)[C@@H]3N=C(N)N)O[C@H](C)[C@@]2(O)C=O)O[C@@H](CO)[C@@H](O)[C@H]1O	3.44% [at 25.6 µM]	–
CC(C)C(NC(=O)C1CCCCC1)C(=O)NC1CCN(Cc2ccccc2)CC1 (stereo not drawn)	7.86%	–
COc1ccc(N=C2S/C(=C\c3ccc(C)s3)C(=O)N2CC(C)C)cc1	–	7.08 µM (active)
CC(C)=NOCc1ccc(-c2cc(-c3ccccc3)no2)cc1	12% [at 11.4 µM]	–
CCC(=O)O[C@@H]1[C@H](C)O[C@H](O[C@H]2[C@@H](N(C)C)[C@H](O)[C@@H](O[C@@H]3[C@@H](CC=O)C[C@@H](C)[C@@H](O)/C=C\C=C/C[C@@H](C)OC(=O)C[C@@H](OC(=O)CC)[C@H]3OC)O[C@H]2C)C[C@]1(C)O	4.08% [at 25.6 µM]	–
CCc1ccccc1OC[C@@H](O)CN[C@H]1CCCc2ccccc21	18.2%	–
COc1cc(C(=O)Nc2nc3ccc4nc(C)sc4c3s2)cc(OC)c1OC	-37.3%	–
CCCc1nn(-c2ccccc2)c2c1C(c1cccs1)C(C#N)=C(N)O2 (stereo not drawn)	–	4.47 µM (active)
COc1cnc(-c2ccccn2)nc1Oc1ccc(Cl)c2ccccc12	–	12.6 µM (active)
Cc1cc(=O)[nH]c2ccccc12	25.9%	–
CCOc1ccc(C(F)(F)F)cc1NC(=O)c1ccc(OC)c([N+](=O)[O-])c1	-25.1%	–
Cc1nc2ccccc2nc1-c1ccc(N=[N+]([O-])c2ccc(-c3nc4ccccc4nc3C)cc2)cc1	-2.63% [at 11.4 µM]	–
Cc1ccc(S(=O)(=O)NCCSc2nnnn2C)cc1	-21.7%	–
CCOC(=O)c1cc2c(=O)n3ccccc3nc2n(CCCOC)c1=NC(=O)C(C)(C)C	–	1.58 µM (active)
